Source: PubChem BioAssay
HepG2 tox: qHTS for Inhibitors of TGF-b: Cytotox Counterscreen. HepG2 CAGA-GFP viability, ATP luminescence, 18 h. Potency, µM (highest dose often 46.1 µM), without a hit: at the highest dose activity change, negative = cytotoxicity, usual class: cytotoxic. 410,000 compounds, 0.76% hits. AID 588856, 2011
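HepG2 CAGA-GFP cells (1000/well, DMEM with 1% FBS) received compound, then TGF-beta at 500 pg/mL final, and were incubated 18 hours at 37 degrees C. Viability was read by CellTiter-Glo luminescence. Media-only wells were set as complete cell-killing and DMSO as no toxicity.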
TGFb SMAD3 inh: qHTS for Inhibitors of TGF-b | HepG2 CAGA-GFP TGF-b/SMAD3 reporter, GFP fluorescence, 18 h; TGF-beta stimulated, 500 pg/mL final | 410,000 compounds, 1.2% hits | Potency, µM (top dose mostly 46.1 µM), for inactives: at the highest dose activity, negative = inhibition, usual class: inhibitors; note: % is set by controls: 0 for no effect and ±100 for the full control effect; nearly all actives have a fitted effect of over 65% in size
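HEPG2 CAGA-GFP reporter cells (1000/well, DMEM with 1% FBS) received compounds, then recombinant TGF-beta at 500 pg/mL final for 18 hours at 37 degrees C. Per-cell GFP summed per well was normalised to unstimulated and stimulated DMSO controls before curve fitting.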
ATXN2 expr inh: Primary qHTS for Inhibitors of ATXN expression; Potency, µM (top dose mostly 57 µM), without a hit: top-dose activity change, negative = inhibition, usual class: inhibitors; HEK-293 ATXN2-luciferase reporter, luminescence, 24 h; 360,000 compounds, 0.72% hits; note: % is set by controls: 0 for no effect and ±100 for the full control effect; nearly all actives have a fitted effect of over 55% in size
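ATXN2-luciferase reporter cells (luciferase flanked by upstream and downstream ATXN2 gene portions) were treated 24 h at 37 °C with compounds at up to 57 uM. SteadyGlo luminescence gave expression; GF-AFC fluorescence gave viability.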
DT40 TDP1 no CPT: qHTS for Inhibitors of human tyrosyl-DNA phosphodiesterase 1 (TDP1): qHTS in cells in absence of CPT | Potency, µM (series often up to 46.2 µM), inactives show at the highest dose activity change, negative = growth inhibition, actives largely listed as inhibitors | DT40 Tdp1-/- hTDP1 cells, no CPT, ATP luminescence, 48 h | AID 686978, 2013 | 420,000 compounds, 15% hits; note: % is set by controls: 0 for no effect and ±100 for the full control effect; nearly all actives have a fitted effect of over 55% in size
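Readout: luminescence from CellTiter-Glo after 30 min in the dark at RT. Cells: DT40 Tdp1-/- with stable hTDP1, 400/well. Exposure: compounds alone, ≥48 hr, 37 °C.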
S2 tox: Viability Counterscreen for Primary qHTS for Inhibitors of ATXN expression; 400,000 compounds, 0.49% hits; S2 cells (HEK-293 line with an ATXN2-luciferase reporter) viability, CellTiter-Fluor protease fluorescence, 24 h; Potency, µM (top dose mostly 56.7 µM), usual class: cytotoxic; note: nearly all actives have a fitted effect of over 40% in size
DT40 TDP1 CPT: qHTS for Inhibitors of human tyrosyl-DNA phosphodiesterase 1 (TDP1): qHTS in cells in presence of CPT; chicken DT40 Tdp1-/-;hTDP1 cells + 20 nM CPT, ATP luminescence, 48 h; Potency, µM (titrated, usually from 46.2 µM), without a hit: top-dose activity change, negative = growth inhibition, actives largely listed as inhibitors; 420,000 compounds, 12% hits; note: % is set by controls: 0 for no effect and ±100 for the full control effect; nearly all actives have a fitted effect of over 55% in size
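Chicken DT40 Tdp1-/- cells stably complemented with human TDP1 were seeded at 400 cells/well in medium containing 20 nM camptothecin, exposed to pin-transferred compounds, and grown at 37 °C for at least 48 hr. Viability was read as ATP luminescence.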
An asterisk follows results filed as active; i = inactive; ? = inconclusive; / = not tested or not shown; [ ] = dose if it differs, or a comment. In the library only some 17% were active in any assay of this set; here they are far more common. Calls come from the whole dose curve; as a rule, active = well fitted curve in the direction sought with a large enough effect; inconclusive = small, poorly fitted or top-dose-only effect, or another doubt; inactive = no such curve, though single readings can be large; an effect the other way counts as inactive or inconclusive. Potency is the fitted concentration of half-maximal effect.

SMILES	HepG2 tox	TGFb SMAD3 inh	ATXN2 expr inh	DT40 TDP1 no CPT	S2 tox	DT40 TDP1 CPT
Cc1cccc(C(=O)Nc2ccc(S(=O)(=O)Nc3nc(C)cc(C)n3)cc2)c1	1.6%	-4.1%	-24.7%	7.9%	i	0.1%
Cc1cccc(-c2nc3c(C#N)c[nH]n3c2NC2CCCCC2)c1	-11.0%	-5.8%	44.0%	20.6µM*	i	?
Cc1cccc2cc(C#N)c(N3CCN(C)CC3)nc12	-31.4%	-5.8%	-20.9%	25.9µM*	i	?
COc1ccc(N=C2C(=Nc3ccc(OC)cc3)N(c3ccccc3)C(=S)N2C(=O)c2ccc(Cl)cc2)cc1	-2.9%	-11.7%	/	?	/	-20.8%
Cc1ccc(-c2cc3cccc[n+]3cc2-c2ccc(C)cc2)cc1	-13.2%	?	-38.6%	1.16µM*	?	0.651µM*
COc1ccc(N=C2C(=Nc3ccc(OC)cc3)N(c3ccc(OC)cc3)C(=S)N2C(=O)c2ccc(OC)cc2)cc1	-13.8%	-0.3%	12.4%	18.4µM*	i	?
CCOC(=O)N1CCN(C(=O)CSCC(=O)N=c2sc3ccccc3n2C)CC1	-1.2%	-4.7%	-34.0%	?	i	16.4µM*
Cc1ccc2c(c1)CN(CCNC(=O)c1ccc3nc(C)[nH]c3c1)CC(C)O2 (stereo not given)	/	/	/	-7.2%	i	7.0%[9.04 µM]
COC(=O)c1ccc(NC(=O)CSc2nccn2Cc2ccc(Cl)cc2)cc1	5.5%	-6.3%	/	-28.4%	/	?
O=C(NCCN1CCOCC1)c1cnn2c1NC(c1cccs1)CC2C(F)(F)F (stereo not given)	-8.3%	3.4%	1.8%	-15.6%	i	-16.2%
CC[C@]12c3[nH]c4ccccc4c3CCN1C(=O)C(CC(=O)NCCCN(C)C)C[C@@H]2C(=O)N1CCN(C(=O)C2CC2)CC1 (stereo not given in full)	-20.6%	-4.4%	1.0%	1.3%	i	-8.3%
Cc1ccc(Cl)c(OCC(=O)NC2CCN(Cc3ccccc3)CC2)c1	6.0%	19.4%	-24.3%	?	i	-12.4%
C=C1C(=O)[C@]23C[C@H]1CC[C@H]2[C@]1(C)[C@@H](O)CC[C@@](C)(C(=O)O)[C@H]1C[C@@H]3O	-89.1%	8.91µM*	?	2.91µM*	/	2.31µM*
CCCCCC(=O)N1C[C@@H](n2cc(C3CC3)nn2)[C@H](O)C[C@@H]1c1ccc(Cl)cc1	-31.0%	-5.6%	-23.1%	20.6µM*	?	16.4µM*
CCOC(=O)c1c(C)[nH]c(CCC(=O)NCc2ccc(OC)c(OC)c2)c1C	1.8%	0.0%	/	-9.8%	/	-8.9%
Cc1csc(NC(=O)CSc2nc(C(C)C)nc3ccccc23)n1	-12.4%	0.2%	-15.1%	11.6µM*	i	?
Cc1cc(-c2cc(F)cc3c2OC(CNC(=O)[C@@H]2CCC(=O)N2)C3)ccc1F (stereo not given in full)	/	/	/	-17.3%	i	1.8%[9.04 µM]
CSc1nn(Cc2cccc(F)c2)c(N(C(C)=O)C(C)=O)c1S(=O)(=O)c1ccccc1	-52.0%	?	?	?	17.8µM*	-21.9%
O=C(O)c1ccccc1C(=O)Nc1ccc(S(=O)(=O)NC2CCCCC2)cc1	-2.3%	?	5.4%	-4.4%	i	-5.8%
O=c1c2ccccc2nc(-c2cccs2)n1-c1ccc2ccccc2c1	1.4%	15.3%	7.3%	?	i	?
COCCC(=O)N1CCCC(C(=O)c2ccccc2SC)C1 (stereo not given)	-10.9%	-0.9%	-4.9%[2.22 µM]	-38.9%	i	-26.0%
CCN(CC)C(=O)c1sc(NC(=O)C(Sc2ccccc2)c2ccccc2)c(C(=O)OC(C)C)c1C (stereo not given)	6.7%	2.3%	-21.5%	16.4µM*	i	?
CC(C)N1CCC1(C)C(=O)Nc1ccc(-n2cccc2)cc1 (stereo not given)	-4.6%	1.1%	-3.1%	?	i	14.6µM*
CCOC(=O)c1cnc2ccc(OCC)cc2c1NCCc1ccc(OC)c(OC)c1	-47.9%	12.6µM*	/	2.31µM*	/	3.26µM*
COc1ccc(-c2csc3ncnc(N4CCN(c5ccccc5Cl)CC4)c23)cc1	-20.4%	?	-37.8%	?	?	?
SMILES	HepG2 tox	TGFb SMAD3 inh	ATXN2 expr inh	DT40 TDP1 no CPT	S2 tox	DT40 TDP1 CPT
NS(=O)(=O)c1ccc(NC(=S)NNC(=O)c2ccc(Br)o2)cc1	11.7%	23.2%	14.2%	21.4%	i	-2.9%
C/C(CCC(C)C)=N\Nc1cc(C)c2ccccc2n1	-16.5%	?	-4.6%	7.31µM*	i	10.3µM*
CC(C)NC(=O)c1ccc(C=O)cc1	/	/	4.9%	/	i	/
COc1cc(C(=O)Nc2ccc3oc(-c4cccnc4)nc3c2)cc(OC)c1OC	28.6%	0.2%	-26.8%	20.6µM*	i	5.62µM*
COc1ccc(-c2nc(-c3ccccc3)c(-c3cccs3)[nH]2)cc1OC	0.2%	?	6.1%	14.6µM*	i	18.4µM*
O=C(CCS(=O)(=O)c1cccs1)Nc1ccc(C(=O)NC2CCN(Cc3ccccc3)CC2)cc1	-23.3%	-4.8%	/	?	?	?
CCOc1ccccc1NC(=O)COC(=O)c1c(CC)noc1C	0.0%	17.7%	-3.2%	-22.4%	i	-9.4%
Cc1ccc2nc(/C(C#N)=C\c3ccc(N4CCCCC4)c([N+](=O)[O-])c3)[nH]c2c1	-33.1%	-10.1%	-11.9%	10.3µM*	?	20.6µM*
O=C(c1ccccc1C(F)(F)F)N1CCOc2c(cc(-c3nc4ccccc4s3)cc2OC2CCOC2)C1 (stereo not given)	/	/	/	-5.5%	i	22.6%[9.04 µM]
CC(C)(C)OC(=O)NCCCCCc1nnc(SCc2ccc(F)cc2)o1	-178.6%	-8.8%	-29.1%	23.1µM*	i	?
Oc1ccc(Oc2ccc(Oc3ccc(O)cc3)cc2)cc1	-28.2%	?	/	4.11µM*	?	5.8µM*
CC(C)n1c(CNC(=O)c2ccccc2F)nnc1SCC(=O)c1ccc(F)cc1	1.4%	10.8%	2.2%	-19.6%	i	6.4%
